Inconclusive results are not listed. Calls of active or inactive are those of the source. Unless noted, calls follow the shape of the dose curve; as a rule, active = well fitted curve in the direction sought with a large enough effect; inconclusive = small, poorly fitted or top-dose-only effect, or another doubt; inactive = no such curve, though single readings can be large; an effect the other way counts as inactive or inconclusive. Bounds are passed on as bounds.

Test [1] can be described thus: Cell Viability - N2a (AID 540).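 Also: plate controls were DMSO alone for no effect and tamoxifen control for full effect; nearly all actives have a fitted effect of over 45% in size.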 To be noted: N2a mouse neuroblastoma cell viability; activity change, negative = cytotoxicity: at 92.2 µM (top of the series). The essentials:
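N2a mouse neuroblastoma, 1500 cells/well, 5 hr settle; compound 40 hr, 37 °C; CellTiter-Glo 20 min RT; luminescence; Hill-fit AC50.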

Test [2] in a line: Cell Viability - H-4-II-E (AID 543). Also: % is scaled to controls: 0 for no effect and ±100 for the full control effect; nearly all actives have a fitted effect of over 35% in size. The method, boiled down: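 qHTS, rat hepatoma H-4-II-E, 1500 cells/well; 40 hr compound exposure, 37 °C; CellTiter-Glo ATP luminescence after 20 min RT; AC50 by standard Hill fit.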
The nature of test [3]: Cell Viability - Renal Proximal Tubule (AID 545).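 Also: 0% = DMSO only and -100% = 100 µM tamoxifen; nearly all actives have a fitted effect of over 40% in size.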 As to conditions: renal proximal tubule cells viability, primary cells of rat origin; activity change, negative = cytotoxicity: at 91.7 µM (top of the series). The essentials:
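In this qHTS format, normal rat kidney-derived proximal tubule cells in complete culture medium receive compound titrations, then sit 40 hours at 37 °C before luciferase-based ATP quantitation; potency is reported as AC50 from concentration-response curves.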

Test [4] can be described thus: Cell Viability - LYMP2-001 (AID 921).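 Also: cells exposed to compound for 24 h at 37 °C; 0% = DMSO only and full inhibition = tetraoctylammonium bromide control wells; nearly all actives have a fitted effect of over 70% in size.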 The essentials:
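A lymphoblastoid cell line of human origin was treated with library compounds across a concentration series for 24 hours, and viable cell number was estimated from ATP-driven luciferase light output. Hill modeling gave AC50.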

A short description of test [5]: MultiTox-Fluor Cytotoxicity Assay - LYMP1-001 - Live Cells (AID 947).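 Also: 0% = DMSO only and full inhibition = tetraoctylammonium bromide control.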
The nature of test [6]: MultiTox-Fluor Cytotoxicity Assay - LYMP1-002 - Dead Cells (AID 960).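 Also: cells exposed to compound for 16 h at 37 °C; 0% = DMSO and 100% = tetraoctylammonium bromide; nearly all actives have a fitted effect of over 60% in size.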 The essentials: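 Readout: fluorescence at 485/520 from cell-impermeant bis-AAF-R110 cleaved by proteases leaking from damaged cells. LYMP1-002 lymphoblastoid line, 16 hr compound treatment at 37 C, concentration-response in qHTS format; Hill-equation AC50 values.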
A short description of test [7]: Cell Viability - LYMP1-003 - Assay at 40 hr (AID 964). Also: % is scaled to controls: 0 for no effect and ±100 for the full control effect; nearly all actives have a fitted effect of over 60% in size. The method, boiled down:
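LYMP1-003 lymphoblastoid cells, 2500/well; 5 hr preincubation, 40 hr compound exposure, 37 C; CellTiter-Glo 30 min RT; luminescence; Hill-fit AC50. Positive control tetraoctylammonium bromide.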

A short description of test [8]: Cell Viability - LYMP2-009 (AID 968).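 Also: cells exposed to compound for 24 h at 37 °C; 0% = DMSO alone and the full-kill end = tetraoctylammonium bromide at 92 µM; nearly all actives have a fitted effect of over 55% in size.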
A short description of test [9]: Cell Viability - LYMP2-015 (AID 971).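 Also: cells exposed to compound for 24 h; 0% = DMSO only and full effect = 92 µM tetraoctylammonium bromide; nearly all actives have a fitted effect of over 55% in size.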 The essentials:
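qHTS cytotoxicity: 2500 cells/well, 5 hr 37 C, compound 24 hr 37 C, CellTiter-Glo 30 min RT, luminescence. Loss of ATP = toxicity; AC50 via standard Hill fit.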

Test [10] can be described thus: Cell Viability - LYMP2-017 (AID 972).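 Also: cells exposed to compound for 24 hours at 37 °C; % is scaled to controls: 0 for no effect and ±100 for the full control effect; nearly all actives have a fitted effect of over 55% in size.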 The essentials:
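Luminescent ATP read-out (CellTiter-Glo, 30 min RT) reports viable cell number. Cells: human lymphoblastoid line, 2500 per well, 5 hr preincubation, 24 hr compound exposure at 37 C. AC50 is derived from qHTS concentration-response data using the standard Hill model.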

The nature of test [11]: Cell Viability - LYMP2-019 (AID 973).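 Also: cells exposed to compound for 24 h at 37 °C; 0% = DMSO alone and full effect = 92 µM tetraoctylammonium bromide; nearly all actives have a fitted effect of over 55% in size.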 The method, boiled down:
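qHTS, 1536-well; 2500 cells/well; 5 hr pre-incubation, 24 hr compound exposure, 37 C; CellTiter-Glo added, 30 min RT; luminescence read; AC50 via standard Hill equation.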

The nature of test [12]: Cell Viability - LYMP2-010 (AID 981). The method, boiled down:
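qHTS cytotoxicity, 1536-well: 2500 cells/well, 5 hr settle, 24 hr compound at 37 C, CellTiter-Glo 30 min RT, luminescence read. Decrease in ATP = toxicity; AC50 via standard Hill equation. Positive control tetraoctylammonium bromide.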

Test [13] is described as follows: qHTS assay for small molecule agonists of retinoid X receptor alpha signaling (AID 588544; calls by dose curve). To be noted: HEK293T RXRa-UAS-bla, beta-lactamase reporter, 18 h; 530 nm emission. (In general: In qHTS, concentration-response curves come from the screen itself.)
Test [14] has as its target Retinoic acid receptor RXR-alpha (Homo sapiens) (UniProt P19793). Described as above.
Test [15] can be described thus: qHTS assay for small molecule disruptors of the mitochondrial membrane potential - 5 hr assay (AID 651755; calls by dose curve; also: % is scaled to controls: 0 for no effect and ±100 for the full control effect; nearly all actives have a fitted effect of over 40% in size). The method, boiled down:
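Seed HepG2 overnight, add compound, incubate 5 hr at 37C and 5% CO2, stain 30 min with Mito-MPS, then measure monomer (490/535 nm) and aggregate (540/590 nm) fluorescence.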

The nature of test [16]: qHTS assay for small molecule agonists of the antioxidant response element (ARE) signaling pathway measured by Nrf2-dependant transcriptional activity (AID 720636; active = well fitted curve in the direction sought with a large enough effect in the repeat runs; an effect the other way counts as inactive or inconclusive;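 also: HepG2 cells with an ARE-driven luciferase reporter; % of control where 0% means no effect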). The method, boiled down: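 Nrf2-dependent transcription is measured in ARE-luc HepG2 cells: compound is applied for 16 hr at 37 C after a 6 hr attachment period, and luciferase activity is quantified by luminescence using ONE-Glo.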

The target of test [17] is Nuclear receptor subfamily 1 group I member 2 (Rattus norvegicus) (UniProt Q9R1A7). Briefly: qHTS assay for small molecule activators of the rat pregnane X receptor (rPXR) signaling pathway (AID 651751; call rule not given here; also: 0% is about no effect). As to conditions: rPXR reporter cells, luciferase (One-Glo), 24 h.
Test [18] can be described thus: Cell Viability - SK-N-SH (AID 435; calls by dose curve; also: potency is read from the fitted curve at half-maximal effect). As to conditions: SK-N-SH neuroblastoma cell viability qHTS. The essentials: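 Human neuroblastoma line, 40 h exposure at 37 °C, ATP quantified via luciferase luminescence; DMSO and 100 uM tamoxifen define 0 and 100% inhibition for AC50 fitting.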
The nature of test [19]: Cell Viability - LYMP2-004 (AID 966).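 Also: cells exposed to compound for 24 h; plate controls were DMSO only for no effect and tetraoctylammonium bromide control for full effect; nearly all actives have a fitted effect of over 65% in size.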 The method, boiled down: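 Luminescent ATP read-out (CellTiter-Glo, 30 min RT) after 24 hr compound exposure at 37 C; 2500 lymphoblastoid cells/well, complete medium. Decrease in ATP = cytotoxicity; AC50 from standard Hill model.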
The target in test [20] is Thyroid hormone receptor beta (Homo sapiens) (UniProt P10828). Briefly: qHTS assay for small molecule antagonists of thyroid hormone receptor beta signaling (AID 588547; active = well fitted inhibition curve with a large enough effect in the signal ratio, with a control signal flat, not every such curve was filed as active; the % refers to the signal ratio;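 also: cells stimulated with 0.4 nM T3 agonist during compound exposure; % is scaled to controls: 0 for no effect and ±100 for the full control effect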). As to conditions: TR-UAS-bla HEK293, beta-lactamase ratio, antagonist mode, 18 h. The essentials:
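TR-UAS-bla GripTite HEK293 cells in 2% charcoal/dextran FBS medium were preincubated 4 h at 37 C, given compound (0.59 nM to 92 uM) plus 0.4 nM T3 (final) for 18 h, then CCF4 for 2 h at RT; Hill fit gave IC50.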

Chain of Thyroid hormone receptor beta (Homo sapiens) (P10828 whole entry, looked up): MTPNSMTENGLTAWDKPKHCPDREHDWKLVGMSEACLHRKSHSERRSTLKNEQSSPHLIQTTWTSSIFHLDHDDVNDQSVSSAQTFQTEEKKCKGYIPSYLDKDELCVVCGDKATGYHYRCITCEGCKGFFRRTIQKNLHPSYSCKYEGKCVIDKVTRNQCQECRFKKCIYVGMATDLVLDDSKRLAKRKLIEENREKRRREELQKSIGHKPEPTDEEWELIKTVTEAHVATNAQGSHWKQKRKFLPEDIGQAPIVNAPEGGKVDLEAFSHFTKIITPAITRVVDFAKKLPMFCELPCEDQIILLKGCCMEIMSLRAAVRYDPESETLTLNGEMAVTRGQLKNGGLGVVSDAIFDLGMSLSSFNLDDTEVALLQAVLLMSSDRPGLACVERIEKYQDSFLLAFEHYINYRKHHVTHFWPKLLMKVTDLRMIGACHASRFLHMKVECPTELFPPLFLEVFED
Chain of Nuclear receptor subfamily 1 group I member 2 (Rattus norvegicus) (Q9R1A7 whole entry, looked up): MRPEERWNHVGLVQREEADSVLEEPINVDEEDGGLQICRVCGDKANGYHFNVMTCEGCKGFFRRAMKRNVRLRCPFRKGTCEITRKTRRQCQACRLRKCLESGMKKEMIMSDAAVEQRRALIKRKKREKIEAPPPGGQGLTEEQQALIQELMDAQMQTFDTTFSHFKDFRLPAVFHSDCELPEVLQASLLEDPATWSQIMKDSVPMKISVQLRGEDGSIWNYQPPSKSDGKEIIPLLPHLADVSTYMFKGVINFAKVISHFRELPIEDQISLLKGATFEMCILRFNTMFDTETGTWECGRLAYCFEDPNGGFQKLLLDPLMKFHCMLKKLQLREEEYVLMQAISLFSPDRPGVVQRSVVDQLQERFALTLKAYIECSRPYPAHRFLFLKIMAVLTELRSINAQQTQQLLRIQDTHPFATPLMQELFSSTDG
Chain of Retinoic acid receptor RXR-alpha (Homo sapiens) (P19793 whole entry, looked up): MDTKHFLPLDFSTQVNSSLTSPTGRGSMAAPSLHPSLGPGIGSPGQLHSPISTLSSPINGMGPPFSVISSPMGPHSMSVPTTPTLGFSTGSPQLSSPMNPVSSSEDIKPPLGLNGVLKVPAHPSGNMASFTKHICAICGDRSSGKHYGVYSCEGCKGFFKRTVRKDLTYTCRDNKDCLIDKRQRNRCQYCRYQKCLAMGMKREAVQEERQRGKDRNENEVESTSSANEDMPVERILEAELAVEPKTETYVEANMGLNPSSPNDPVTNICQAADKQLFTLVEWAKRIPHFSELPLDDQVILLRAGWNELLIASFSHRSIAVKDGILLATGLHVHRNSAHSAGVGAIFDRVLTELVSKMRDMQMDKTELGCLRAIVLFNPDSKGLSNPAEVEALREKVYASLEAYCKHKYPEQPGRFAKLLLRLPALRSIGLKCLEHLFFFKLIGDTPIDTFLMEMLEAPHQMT

As to `CC(=O)Nc1cccc(C)c1`, in test [1], the activity change, negative = cytotoxicity was -6.73% (inactive). Also, the Potency result in test [2], in test [3], in test [4], in test [5], in [6] and in [7] was “inactive” in each case. Besides, the Potency result in [8], in [9], in [10], in [11], in [12] and in test [14] was “inactive” in each case. Moreover, the Potency result in [15] and in test [16] was “inactive” in each case. Moreover, the max response in test [13] was -8.8%; in test [17], -0.307% (inactive).

On to `C=CC(C)(O)CCCC(C)CCCC(C)CCCC(C)C` (stereo not drawn), for which the Potency in test [18] is > 92 µM (inactive). The activity change, negative = cytotoxicity in test [1] is -17.1% (inactive). Moreover, the Potency result in test [2], in [3], in test [4], in test [5], in [6] and in test [7] was “inactive” in each case. The Potency entry in test [19], in test [8], in test [9], in [10], in [11] and in test [12] was “inactive” throughout. In addition, the Potency result in [14] and in test [16] was “inactive” in each case. Moreover, the values for the max response in test [13] and in [17] were -17.1% and 4.48% (inactive), respectively. Moreover, the activity change % (negative = inhibition) in test [20] was 8.61% (inactive).

Consider `CCOc1ccc2nc(N)sc2c1`, for which, in test [18], the Potency is > 92 µM (inactive). Besides, in test [1], the activity change, negative = cytotoxicity is -2.03% (inactive). For the same compound, the Potency result in test [2], in [3], in test [4], in test [5], in test [6] and in test [7] was “inactive” in each case. Besides, the Potency entry in test [19], in [8], in test [9], in test [10], in [11] and in [12] was “inactive” in each case. In addition, the Potency entry in test [14] was “inactive”. In test [13], the max response was 1.63%. In addition, the activity change % (negative = inhibition) in test [20] is -4.05% (inactive).

As for `c1ccc(SCCSc2ccccc2)cc1`, in [18], the Potency is > 92 µM (inactive). For the same compound, in test [1], the activity change, negative = cytotoxicity is 8.64% (inactive). Also, the Potency entry in test [2], in test [3], in test [4], in test [5], in [6] and in test [7] was “inactive” each time. The Potency result in test [19], in test [8], in test [9], in test [10], in test [11] and in test [12] was “inactive” in each case. For the same compound, the Potency result in test [14] and in test [15] was “inactive” throughout. Moreover, the max response in test [13] is -9.01%. In addition, the activity change % (negative = inhibition) in [20] was 8.32% (inactive).

On to `Nc1ccc(-c2ccc(N)c(O)c2)cc1O`, for which the Potency in [18] is > 92 µM (inactive). Further, the activity change, negative = cytotoxicity in test [1] is -122% (active). Further, the Potency entry in test [3], in test [5], in test [6], in test [7] and in [16] was “inactive” throughout. Further, the activity change % (negative = inhibition) in test [20] is -12.5% (inactive). Moreover, the max response in test [17] was -1.46% (inactive).

`C[Si](C)(C)Cl`: in test [18], the Potency was > 92 µM (inactive). The activity change, negative = cytotoxicity in test [1] is -6.55% (inactive). In addition, the Potency entry in [2], in test [3], in test [4], in [6], in test [7] and in [19] was “inactive” each time. The Potency result in test [8], in [9], in [10], in test [11], in test [12] and in test [14] was “inactive” throughout. The Potency result in [15] and in test [16] was “inactive” throughout. The figures for the max response in test [13] and in test [17] were 8.09% and 1.16% (inactive), respectively. Besides, the activity change % (negative = inhibition) in test [20] was -7.14% (inactive).

Regarding `O=C(Cl)c1ccc([N+](=O)[O-])cc1`, in test [1], the activity change, negative = cytotoxicity is 7.26% (inactive). Also, the Potency result in test [2], in test [3], in test [4], in test [5], in test [6] and in [7] was “inactive” each time. Also, the Potency result in test [19], in [8], in test [9], in test [10], in [11] and in [12] was “inactive” each time. Also, the Potency entry in test [14], in test [15] and in [16] was “inactive” each time. The max response in test [13] is -12.7%; in test [17], -6.29% (inactive). Moreover, in test [20], the activity change % (negative = inhibition) is 12% (inactive).

For the origin of these results see PubChem BioAssay (NCATS).
